Test results taken from the supplement of paper PMC6555819.

What was measured:
Assay in all cases: PBM binding z-score (relative to random genomic background probes); higher = stronger binding; sequences stand for … in GC…GCGATTGACAGCGTAGAATGAAGG
[1] = test system: PPARg:RXRa DBDmut IVT, anti-RXR (DBD mutation: RXRa K156A/R161A, NR concentration 270 nM, RXRa partner concentration 90 nM)
How it was run: (§1)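 Each nuclear receptor dimer, without ligand, was incubated for 1 h on custom Agilent 4×180K protein-binding microarrays. Binding was detected with antibodies against each partner (one per run), and scanned fluorescence was regression-normalized. The binding z-scores are referenced to random human genomic background probes.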

[2] = test system: PPARg:RXRa IVT, anti-PPARg (NR concentration 270 nM, RXRa partner concentration 90 nM)
How it was run: as §1

[3] = test system: PPARg DBDmut:RXRa IVT, anti-PPARg (DBD mutation: PPARg1 K132A/R137A, NR concentration 270 nM, RXRa partner concentration 90 nM)
How it was run: as §1

[4] = test system: PPARg DBDmut IVT, anti-PPARg (DBD mutation: PPARg1 K132A/R137A, NR concentration 270 nM)
How it was run: as §1

[5] = test system: PPARg homodimer (NR concentration 180 nM)
How it was run: as §1

[6] = test system: PXR:RXRa (NR concentration 270 nM, RXRa partner concentration 90 nM)
How it was run: as §1

[7] = test system: PXR homodimer (NR concentration 270 nM)
How it was run: as §1

[8] = test system: RARa:RXR (NR concentration 270 nM, RXRa partner concentration 90 nM)
How it was run: as §1

[9] = test system: RARa homodimer (NR concentration 270 nM)
How it was run: as §1

[10] = test system: RARb:RXRa (NR concentration 270 nM, RXRa partner concentration 90 nM)
How it was run: as §1

[11] = test system: RARb homodimer (NR concentration 270 nM)
How it was run: as §1

[12] = test system: RARg:RXRa (NR concentration 270 nM, RXRa partner concentration 90 nM)
How it was run: as §1

[13] = test system: RARg homodimer (NR concentration 270 nM)
How it was run: as §1

[14] = test system: RXRa DBDmut IVT, anti-RXR (DBD mutation: RXRa K156A/R161A, NR concentration 90 nM)
How it was run: as §1

[15] = test system: RXRa homodimer (NR concentration 180 nM)
How it was run: as §1

[16] = test system: THRa:RXRa (NR concentration 90 nM, RXRa partner concentration 90 nM)
How it was run: as §1

[17] = test system: THRa homodimer (NR concentration 90 nM)
How it was run: as §1

[18] = test system: VDR:RXRa (NR concentration 270 nM, RXRa partner concentration 90 nM)
How it was run: as §1

[19] = test system: VDR homodimer (NR concentration 270 nM)
How it was run: as §1

Sequence | PBM binding z-score [1] | PBM binding z-score [2] | PBM binding z-score [3] | PBM binding z-score [4] | PBM binding z-score [5] | PBM binding z-score [6] | PBM binding z-score [7] | PBM binding z-score [8] | PBM binding z-score [9] | PBM binding z-score [10] | PBM binding z-score [11] | PBM binding z-score [12] | PBM binding z-score [13] | PBM binding z-score [14] | PBM binding z-score [15] | PBM binding z-score [16] | PBM binding z-score [17] | PBM binding z-score [18] | PBM binding z-score [19]
ACTAGCAGGCCAAGTTTGGGTCACTCAAACAAAG | 1.09 | 1.22 | -0.627 | -1.37 | 0.284 | 0.859 | -0.237 | 1.45 | -0.797 | 1.83 | 2.42 | 2.46 | 1.72 | -0.26 | 0.865 | 2.54 | 0.952 | 0.525 | 0.495
ATATGTAGGTTAGCTGGGGTCATTTAGACTAGGC | 6.26 | 6.32 | 1.68 | 2.06 | 2.64 | 6.23 | 3.22 | 5.08 | 0.828 | 2.89 | 3.75 | 3.88 | 2.65 | 2.15 | 5.02 | 5.36 | 3 |  | 4.51
ATAGAAAGGTCGACGAGGTGAGTATACACCGTTT | 0.284 | 1.82 | 1.11 | 0.417 | 1.76 | 2.87 | 0.566 | 3.6 | 0.784 | 3.72 | 2.88 | 3.98 | 3.86 | 1.03 | 4.18 | 3.62 | 0.52 | 5.01 | 1.1
GCTAGTTGGTCAGGAAAAGGTCACACACCGGTCG | 0.896 | 2.59 | -0.101 | 0.0698 | 5.18 | 4.97 | 1.13 | 5.97 | 3.68 | 4.17 | 5.07 | 5.34 | 4.46 | 0.286 | 4.98 | 3.52 | 1.64 | 3.66 | 1.68
CCTTACGGGTCACGAAGTTATAGCACGACGAGCG | 3.76 | 4.76 | 0.631 | -0.0727 | 1.89 | 3.31 | -0.0842 | 3.86 | 0.765 | 4.51 | 3.14 | 5.21 | 4.74 | 1.29 | 5.71 | 2.87 | 0.0516 | 3.91 | 0.721
TCATATAGGTAAAAGGTTAAAGTCGGTGTGGTAA | 4.98 | 5.34 | 1.14 | 1.22 | 2.21 | 3.01 | 1.15 | 4.32 | 2.65 | 2.64 | 2.41 | 3.05 | 1.54 | 2.12 | 4.88 | 2.27 | 0.509 | 2.73 | 0.746
CCTTACGGGTCACGAGGTTATAGCTCGACGAGCG | 3.64 | 5.56 | 3.54 | 1.04 | 3.72 | 4.94 | -0.0531 | 6.5 | 1.15 | 4.36 | 3.93 | 6.04 | 5.15 | 1.74 | 6.98 | 3.73 | 0.989 | 5.07 | 1.76
CCTATTACTTGACCATAAGGGCAACCGAAGCTCG | 0.621 | 0.836 | 0.25 | 1.09 | 1.41 | 0.749 | 1.2 | 1.05 | 2.03 | 1.61 | 1.99 | 0.821 | 1.15 | 0.77 | 0.915 | 1.84 | 1.86 | 0.976 | 1.23
